The list is not random: actives were taken first. Their share in the collection is about 17%.
TDP1 block: TDP1 (human) enzyme inhibition. AID 485290. Potency, µM (series often up to 130 µM), for the others: at the top dose activity change, negative = inhibition, actives largely listed as inhibitors. hit rate 0.28% among 350,000. Q9NUW8. recombinant TDP1, AlphaScreen DNA substrate cleavage; also: % is scaled to controls: 0 for no effect and ±100 for the full control effect; nearly all actives have a fitted effect of over 40% in size
Target sequence (Q9NUW8 whole entry, looked up): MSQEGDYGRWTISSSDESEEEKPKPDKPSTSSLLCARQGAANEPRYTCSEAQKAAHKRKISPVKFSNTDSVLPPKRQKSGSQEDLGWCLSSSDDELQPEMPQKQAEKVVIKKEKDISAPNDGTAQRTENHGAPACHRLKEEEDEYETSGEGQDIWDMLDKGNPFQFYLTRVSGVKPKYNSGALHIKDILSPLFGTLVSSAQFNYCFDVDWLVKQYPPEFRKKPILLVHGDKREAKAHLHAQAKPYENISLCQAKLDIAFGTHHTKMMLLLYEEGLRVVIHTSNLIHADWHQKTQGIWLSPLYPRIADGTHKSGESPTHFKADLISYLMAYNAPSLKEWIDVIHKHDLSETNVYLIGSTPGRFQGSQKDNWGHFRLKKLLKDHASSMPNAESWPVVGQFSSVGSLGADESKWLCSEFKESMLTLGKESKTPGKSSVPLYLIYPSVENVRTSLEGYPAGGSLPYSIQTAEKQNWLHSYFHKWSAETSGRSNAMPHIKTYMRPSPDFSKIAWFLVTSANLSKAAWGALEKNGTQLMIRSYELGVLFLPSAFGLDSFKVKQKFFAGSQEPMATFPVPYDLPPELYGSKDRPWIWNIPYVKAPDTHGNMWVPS
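AlphaScreen read-out: signal falls as enzyme removes the 3' tyrosine-FITC from a 5'-biotinylated DNA oligo (15 nM, 5 min, RT). Enzyme was E. coli-made recombinant Tdp1 at 1 nM, exposed to compound for 15 min beforehand; beads 10 ug/ml, 10 min.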
DT40 TDP1 no CPT: qHTS for Inhibitors of human tyrosyl-DNA phosphodiesterase 1 (TDP1): qHTS in cells in absence of CPT; DT40 Tdp1-/- hTDP1 cells, no CPT, ATP luminescence, 48 h; Potency, µM (titrated, usually from 46.2 µM), without a hit: top-dose activity change, negative = growth inhibition, most hits filed as inhibitors; hit rate 15% among 420,000; also: % is scaled to controls: 0 for no effect and ±100 for the full control effect; nearly all actives have a fitted effect of over 55% in size
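Luminescent ATP content (CellTiter-Glo) served as the growth readout. Knockout chicken DT40 cells expressing human TDP1 were exposed to compounds without camptothecin for a minimum 48 hr at 37 °C.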
TDP1 cell CPT: DT40-hTDP1 cell growth loss with CPT; chicken DT40 Tdp1-/-;hTDP1 cells + 20 nM CPT, ATP luminescence, 48 h; Potency, µM (doses to about 46.2 µM), inactives show top-dose activity change, negative = growth inhibition, actives largely listed as inhibitors; hit rate 12% among 420,000; AID 686979; also: % is scaled to controls: 0 for no effect and ±100 for the full control effect; nearly all actives have a fitted effect of over 55% in size
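Chicken DT40 Tdp1-/- cells stably complemented with human TDP1 were seeded at 400 cells/well in medium containing 20 nM camptothecin, exposed to pin-transferred compounds, and grown at 37 °C for at least 48 hr. Viability was read as ATP luminescence.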
ClpP mod: qHTS Assay for Activators of ClpP; ATP-dependent Clp protease proteolytic subunit (Bacillus subtilis (strain 168)), P80244; purified B. subtilis ClpP, FRET peptide cleavage, 20 min; Potency, µM (top dose mostly 57.5 µM), inactives show at the top dose activity change, negative = active; hit rate 1.9% among 340,000; AID 651965, 2013; active = well fitted falling curve with a large enough effect; inconclusive = small, poorly fitted or top-dose-only effect; inactive = no such curve, though single readings can be large or run the other way; also: the source files actives as falling curves though it sought activators and does not explain the sign; nearly all actives have a fitted effect of over 65% in size
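Buffer: 100 mM Tris/HCl pH8, 100 mM KCl, 0.05% low protease BSA, 2.5% glycerol, 0.01% Tween-20. ClpP 10 microg/mL final; 20 min RT; delta FRET normalized to ADEP and DMSO controls.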
Starred values were filed as active, the others as inactive; ? = inconclusive; nt = no result shown; [ ] = remark or other dose. Unless noted, calls follow the shape of the dose curve; as a rule, active = well fitted curve in the direction sought with a large enough effect; inconclusive = small, poorly fitted or top-dose-only effect, or another doubt; inactive = no such curve, though single readings can be large; an effect the other way counts as inactive or inconclusive. Potency is read from the fitted curve at half-maximal effect.

SMILES	TDP1 block	DT40 TDP1 no CPT	TDP1 cell CPT	ClpP mod
C[C@H](NC(=O)N1CCn2c1nc1ccccc12)C(=O)NCc1ccccc1	0.3%	17.6%	-6.5%	-0.5%
CC(=O)c1c(C)[nH]c(C(=O)OC(C)C(=O)Nc2ccc(C)c(S(=O)(=O)N3CCOCC3)c2)c1C (centres undefined)	4.0%	29.1µM*	23.1µM*	1.1%
COc1ccc([C@@H]2[C@@H]3C(=O)N(C(C)(C)C)C(=O)[C@@H]3[C@]3(Cc4ccccc4)C(=O)N(c4ccc(Br)cc4)C(=O)N23)cc1	nt	23.1µM*	23.1µM*	-10.7%
CN(C)S(=O)(=O)c1ccc(-c2csc(N/N=C/c3ccco3)n2)cc1	nt	8.2µM*	11.6µM*	nt
COC(=O)[C@@]1(Cc2ccc(OC)cc2)[C@H]2c3cc(C(=O)N(C)C)n(Cc4ccc(C(F)(F)F)nc4)c3C[C@H]2CN1C(=O)c1ccccc1	17.7%	nt	nt	nt
CC(C)N(CCCNC(=O)Cn1c(=O)c2cccn2c2ccccc21)Cc1ccccc1	1.7%	-15.5%	18.4µM*	-8.4%
N#CC1=C(N)C(C#N)(C#N)C(c2cccnc2)C2CC(c3ccccc3)CC=C12 (centres undefined)	1.9%	20.6µM*	16.4µM*	82.9%
Cc1cccc(N2C(=O)CC(Sc3nc(-c4ccccc4)c4cc(Cl)ccc4n3)C2=O)c1 (centres undefined)	5.8%	?	?	28.2µM*
Cc1ccc(Cc2c(-c3ccc(Cl)cc3)nc3c(C)cc(Br)cn23)cc1	nt	16.4µM*	23.1µM*	-2.7%
C[C@@H](CSc1ccccc1)CN1CC[C@H](NC(=O)OCc2ccccc2)CCC1=O	nt	10µM*	?	-4.4%
O=S(=O)(c1ccccc1)N1CCC(c2ccncc2)CC1	-4.4%	20.6µM*	-84.8%	-9.4%
C=CCNC(=O)c1ccccc1NC(=O)c1ccc(Cl)c(S(=O)(=O)Nc2cc(C)ccc2C)c1	2.0%	?	18.4µM*	459.8%
N#Cc1c(N)nc2c(c1-c1ccccc1)CCC2	-2.5%	-15.1%	-29.6%	-11.7%
COc1cccc(NC(=O)CSc2nc(O)c(C)c(=O)n2-c2ccc(C)cc2)c1	0.2%	-15.2%	-24.5%	-0.8%
CCCOc1ccc(CNC(=O)c2[nH]c3cc(OC)ccc3c2Sc2ccccc2)cc1	8.6%	?	?	-8.4%
CCOC(=O)[C@]12CCCC=C1N(Cc1ccccc1)C(=O)[C@H](CC(=O)NCc1cccc3ccccc13)C2	nt	-29.8%	18.4µM*	0.3%
CCOc1ccc(C(=O)NCC(C)C)cc1	-1.0%	-1.1%	3.4%	-4.7%
CN(CCCC(=O)Nc1ccncc1)S(=O)(=O)c1ccc(Cl)cc1	2.1%	23.1µM*	16.4µM*	-0.6%
COC(=O)C1=C(C)N(c2ccc(S(N)(=O)=O)cc2)C(=O)C1	1.2%	-2.4%	1.0%	-2.7%
O=C(Nc1ccc(N2CCN(C(=O)c3ccc(Cl)cc3)CC2)cc1)c1ccc([N+](=O)[O-])o1	5.5%	1.16µM*	2.91µM*	-1.0%
CCOC(=O)c1c(NC(=O)CN2C(=O)NC3(CCCCC3C)C2=O)sc(C(=O)N(C)C)c1C (centres undefined)	0.1%	7.7%	4.6%	nt
Cc1cc2nc(C(C)(C)C)c(Cc3ccccc3)n2c(C)c1Br	nt	?	?	-7.5%
CCOc1ccc(CCNC(=O)c2ccc3c(c2)N(Cc2ccccc2F)C(=O)c2ccccc2S3=O)cc1OCC (centres undefined)	6.9%	23.1µM*	?	-2.0%
CCOc1ccccc1N1CCN(S(=O)(=O)c2ccc(Cl)s2)CC1	0.0%	?	?	0.5%
CCc1ccc(Nc2nc3ccccc3nc2NS(=O)(=O)c2ccccc2)cc1	nt	20.6µM*	16.4µM*	?
SMILES	TDP1 block	DT40 TDP1 no CPT	TDP1 cell CPT	ClpP mod
COc1c2c(c(CCC(=O)O)c3c1C=CC(C)(C)O3)OC(C)(C)C=C2	nt	31.2%	4.6%	0.5%
Cn1c(=O)c2c(nc(CCC3CCCC3)n2C)n(C)c1=O	nt	?	?	-10.2%
COCCNC(=O)Nc1cc(C(=O)NCc2ccc(C(C)C)cc2)ccc1N1CCCC1	3.8%	?	?	-9.7%
COc1ccccc1Nc1nc(Cl)nc(Nc2ccccc2OC)n1	3.7%	?	-0.2%	nt
CC1=NN(C(=O)c2cccc(Cn3nc(C)c([N+](=O)[O-])c3C)c2)C(O)(C(F)(F)F)C1 (centres undefined)	7.1%	?	-11.5%	3.7%
COCCNC(=O)c1ccc2c(c1)NC(=O)C(CS(=O)(=O)Cc1ccc(F)cc1Cl)N2 (centres undefined)	5.2%	-12.5%	-11.9%	15.8µM*
CCOc1ccc(OCc2ccc(C(=O)NC(C)(C)C)o2)cc1	5.5%	?	7.31µM*	-3.0%
Cc1cc(S(=O)(=O)N2CCOCC2)ccc1OCC(=O)NCc1ccccn1	1.6%	1.6%	9.8%	1.4%
O=C(/C=C/[C@H]1O[C@@H](n2ccc(=O)[nH]c2=O)[C@H](O)[C@@H]1O)NCCN1CCOCC1	nt	0.3%	3.5%	0.9%
CCOC(=O)N1CCN(Cc2nc3cc(NC(=O)c4ccccc4OC)ccc3n2C(C)C)CC1	5.7%	2.31µM*	3.66µM*	-1.4%
COc1ccc(-c2c(C)nn3c(-c4ccccc4)cc(-c4ccccc4)nc23)cc1	5.1%	?	?	-1.5%
COc1ccc(CN(Cc2ccccc2)C(=O)c2ccccc2O)cc1COc1ccc(NC(C)=O)cc1	-12.5%	nt	nt	nt
COc1ccc(S(=O)(=O)N2CCN(c3ccc(Cl)c(Cl)c3)CC2)c2ccccc12	0.6%	nt	nt	-15.0%
O=S(=O)(c1ccc(-c2ccccc2)cc1)N1CCCCC1	nt	-29.2%	?	0.0%
CCCC[n+]1c(/C=C/c2ccc(N(C)C)cc2)sc2ccccc21	nt	0.1µM*	0.0251µM*	-0.5%
O=C(NCC1CCCO1)C(c1cccs1)N(Cc1ccccc1)C(=O)c1ccc(-c2ccccc2)[nH]1 (centres undefined)	0.0%	20.6µM*	?	-12.9%
CN(C)c1ccc(CNC(=O)c2cccn2-c2nnc(N3CCCCC3)s2)cc1	5.3%	16.4µM*	18.4µM*	-6.7%
O=c1cc(N2CCCCC2)c(-c2ccccc2)nn1Cc1c(Cl)cccc1Cl	5.3%	16.4µM*	?	-6.0%
COc1cccc(-c2csc(-c3c(N)c(C(=O)c4ccc5c(c4)OCO5)n4ccccc34)n2)c1	-5.1%	-15.4%	-29.6%	0.8%
Cc1ccc(S[C@@H](CCN2CC[C@H](NC(=O)OCc3ccccc3)CCC2=O)c2ccccc2)cc1	nt	11.2µM*	23.1µM*	-4.3%
CCOc1cc(N2CCOCC2)c(OCC)cc1NC(=O)COC(=O)CCOc1cc(C)ccc1C	4.6%	23.1µM*	?	-0.8%
O=C(NCC(=O)N1CCCCCC1)c1ccc(OC(F)F)cc1	1.1%	-7.3%	2.5%	-0.6%
CCOC(=O)C1CCCN(C2=NC(=O)/C(=C/c3ccc(O)c(OC)c3)S2)C1 (centres undefined)	nt	?	?	-0.1%
Cc1ccc(-c2noc(CNS(=O)(=O)c3ccccc3)n2)cc1	1.0%	?	?	-1.1%

Bioassay records: PubChem, National Center for Advancing Translational Sciences (NCATS)
